Laboratory results as given in PubChem BioAssay AID588727 (Southern Research Specialized Biocontainment Screening …, 2011).
Among all 350,000 compounds or so, about 450 (0.13%) were called active. How the calls were made is not given here. Not all results are given here. Results with a measured potency or affinity are listed apart.

Assay: inhibitors of VEEV TC-83 cytopathic effect, confirmation, Vero cells (AID 588727)
Conditions: VEEV TC-83 cytopathic effect inhibition, at 20 µM
[1] = measured here: 10K pilot screen inhibition, stronger effect = higher value
[2] = stronger effect = higher value unless noted

O=c1[nH]c(CSc2ncccn2)nc2c1cnn2-c1ccccc1
inhibition (stronger effect = higher value): 5.59% (inactive) | inhibition [1]: 3.44%

c1ccc(-n2ncc3c2ncn2nc(CSc4nc5ccccc5s4)nc32)cc1
inhibition [2]: inactive

CCc1ccc(OCC(=O)Nc2nnc(-c3ccco3)s2)cc1
inhibition [2]: 0.88% (inactive)

Cc1ccc(-n2ncc3c(NCc4ccccn4)ncnc32)c(C)c1
inhibition [2]: 1.72% (inactive)

Cc1ccc(-n2ncc3c(NCc4cccnc4)ncnc32)c(C)c1
inhibition [2]: 1.66% (inactive)

CSc1ncnc2c1cnn2-c1ccc(C)cc1C
inhibition [2]: 8.17% (inactive)

Fc1ccc(-n2ncc3c(SCc4cccnc4)ncnc32)cc1
inhibition [2]: 3.59% (inactive)

COc1ccc(C(C(=O)NCC2CCCO2)N(Cc2ccc(F)cc2)C(=O)CNC(=O)c2ccco2)cc1OC (centres undefined)
inhibition [2]: 1.15% (inactive)

Cc1cc(O)ccc1N1C(=O)c2cccc3cc([N+](=O)[O-])cc(c23)C1=O
inhibition [2]: inactive

O=C1c2cccc3cc([N+](=O)[O-])cc(c23)C(=O)N1c1nncs1
inhibition [2]: inactive

Cc1ccc(C)c(OCc2cc(C(=O)N3CCN(c4ccccc4C)CC3C)no2)c1 (centres undefined)
inhibition [2]: 4.26% (inactive)

Cc1cc(C(=O)N(Cc2nnc(-c3ccc(Cl)cc3)o2)C(C)C)c2ccccc2n1
inhibition [2]: 8.49% (inactive)

c1ccc(-c2cnnc(-c3ccccn3)n2)cc1
inhibition [2]: 2.25% (inactive)

c1ccc(-c2nc(-c3ccccn3)no2)cc1
inhibition [2]: inactive

CCCCn1c(N)c(N(CCC(C)C)C(=O)CSc2nnc3ccccn23)c(=O)[nH]c1=O
inhibition [2]: 0.96% (inactive)

COCCCNC(=O)/C=C/c1ccc(Cl)cc1
inhibition [2]: inactive

CN(C)CCCNC(=O)/C=C/c1ccc2c(c1)OCO2
inhibition (stronger effect = higher value): 0.85% (inactive) | inhibition [1]: 1.09%

Cc1cc(-c2nnc(CCC(=O)NC(C)c3ccc(F)cc3)o2)no1 (centres undefined)
inhibition (stronger effect = higher value): 0.09% (inactive) | inhibition [1]: 1.8%

Nc1nnc(SCC(=O)OCC(=O)Nc2ccc(Br)cc2F)s1
inhibition [2]: 1.19% (inactive)

COc1ccc(S(=O)(=O)N2CCOCC2)cc1C(=O)NCc1ccccc1CN1CCCC1
inhibition [2]: 0.08% (inactive)

CCc1ccc(-c2nc(CSCC(=O)NCCCN3CCCC3=O)c(C)o2)cc1
inhibition [2]: 3.51% (inactive)

CCCOc1ccccc1/C=C1\SC(N)=NC1=O
inhibition [2]: 2.5% (inactive)

O=C1N=C(N2CCCCC2)S/C1=C\c1ccccc1F
inhibition [2]: 0.16% (inactive)

CCOC(=O)C1CCCN(c2oc(-c3ccc(OC)cc3)nc2C#N)C1 (centres undefined)
inhibition [2]: 2.16% (inactive)

O=C(COC(=O)COc1ccccc1)NCCc1ccccc1
inhibition [2]: 0.2% (inactive)

CCC(=NC(C)c1ccccc1)c1c(O)[nH]c(=O)[nH]c1=O (centres undefined)
inhibition [2]: 1.39% (inactive)

C=CCSc1nc2ccccc2n1C(=O)/C=C/c1cc(OC)c(OC)c(OC)c1
inhibition [2]: 2.65% (inactive)

CCn1c(SCC(=O)N/N=C/c2ccc(OC)c(OC)c2)nc2ccccc21
inhibition (stronger effect = higher value): 4.2% (inactive) | inhibition [1]: 2.22%

CC(=O)N1CCC(N(CCCOC(C)C)S(=O)(=O)c2ccc([N+](=O)[O-])cc2)CC1
inhibition [2]: inactive

Cc1ccc(-c2nc(CSCC(=O)N3CCCC3)c(C)o2)cc1
inhibition [2]: inactive

Cc1oc(-c2ccccc2Cl)nc1CSCC(=O)O
inhibition [2]: 1.08% (inactive)

O=C(NC(=S)NCCO)c1cn(-c2ccccc2)nc1-c1ccccc1
inhibition [2]: 1.03% (inactive)

COc1ccc(NC(=O)c2cn(-c3ccccc3)nc2-c2ccncc2)cc1
inhibition [2]: 8.65% (inactive)

Cc1onc(-c2ccccc2)c1C(=O)NC(=S)NNC(=O)c1ccncc1
inhibition [2]: 1.78% (inactive)

CCN(CC)CCNC(=S)NC(=O)c1cn(-c2ccccc2)nc1-c1ccc(OC)cc1
inhibition [2]: inactive

Cc1onc(-c2ccccc2)c1C(=O)Nc1sc2c(c1C#N)CCC2
inhibition [2]: 2.67% [measured here: 10K pilot screen inhibition, stronger effect = higher value] | outcome [2]: inactive

Cc1ccc(NC(=O)Nc2nnc(-c3ccccc3F)s2)cc1
inhibition [2]: 0.72% (inactive)

Cc1ccc(S(=O)(=O)N(C)c2ccc(C(=O)Nc3c(C)n(C)n(-c4ccccc4)c3=O)cc2)cc1
inhibition [2]: 2.04% (inactive)

Cn1ncc(Br)c1C(=O)O
inhibition (stronger effect = higher value): 0.63% (inactive) | inhibition [1]: 1.4%

CCC1CSC(Nc2ccc(C(=O)/C=C/c3cccc(C)c3)cc2)=N1 (centres undefined)
inhibition [2]: 32.8% (inactive)

CCC1CSC(Nc2ccc(C(=O)/C=C/c3ccc(Br)cc3)cc2)=N1 (centres undefined)
inhibition [2]: 0.39% (inactive)

O=C(NC1CCCc2c1cnn2-c1ccc(F)cc1F)c1ccccn1 (centres undefined)
inhibition [2]: inactive

O=C(NC1CCCc2c1cnn2-c1ccccc1F)c1ccncc1 (centres undefined)
inhibition [2]: inactive

Cc1cc(C(=O)NC2CCCc3c2cnn3-c2cccc(C)c2C)n(C)n1 (centres undefined)
inhibition [2]: inactive

CC1=C(C(=O)NC2CCCc3c2cnn3-c2cccc(C)c2C)OCCO1 (centres undefined)
inhibition [2]: 1.75% (inactive)

COc1ccc(C(=O)NC2CCCc3c2cnn3-c2cc(F)cc(F)c2)c(OC)n1 (centres undefined)
inhibition [2]: 0.41% (inactive)

COCCC(=O)NC1CCCc2c1cnn2-c1cccc(C)c1C (centres undefined)
inhibition [2]: inactive

O=C(CSc1nnc(Cc2ccccc2)c(=O)[nH]1)Nc1ccccc1
inhibition [2]: 1.19% (inactive)

CC1CCCC(=NNC(=O)C2COc3ccccc3O2)C1 (centres undefined)
inhibition [2]: 1.68% (inactive)

C=CCNc1n[nH]c(=S)s1
inhibition [2]: 0.53% (inactive)

Cc1cc(/C=C(\C#N)C(=O)Nc2ccccc2)c(C)n1-c1cccnc1
inhibition [2]: 4.21% (inactive)

CCC(NC(=O)Cc1c(C)c2cc3c(cc2oc1=O)OC(C)(C)CC3)C(=O)O (centres undefined)
inhibition [2]: 0.65% (inactive)

C(=N\N1CCN(C(c2ccccc2)c2ccccc2)CC1)/c1ccc2c(c1)OCO2
inhibition [2]: inactive

COC(=O)c1c(C)[nH]c(C(=O)C(C)OC(=O)c2c(C)noc2C)c1C (centres undefined)
inhibition [2]: inactive

O=C1N=C(N2CCOCC2)SC1=C1CCCCC1
inhibition [2]: 1.03% (inactive)

Cc1oc(-c2ccc(Cl)cc2)nc1CN1CCC(C(=O)NCCCN2CCOCC2)CC1
inhibition [2]: 2.07% (inactive)

Cc1oc(-c2ccc(Cl)cc2)nc1CN1CCC(C(=O)NCC2CCCO2)CC1 (centres undefined)
inhibition [2]: 0.22% (inactive)

Cc1cccc(N2CCN(Cc3nc(-c4cccc(Cl)c4)oc3C)CC2)n1
inhibition [2]: inactive

Cc1cc(N2CCN(Cc3nc(-c4ccc(F)cc4)oc3C)CC2)cc(C)n1
inhibition [2]: 0.13% (inactive)

CCN(CCNC(=O)C1CCN(Cc2nc(-c3ccc(Cl)cc3)oc2C)CC1)c1ccccc1
inhibition [2]: inactive

Cc1ccccc1-c1nc(CN2CCC(C(=O)NCCCN3CCCC(C)C3)CC2)c(C)o1 (centres undefined)
inhibition [2]: 9.38% (inactive)

CC(=O)c1cccc(-n2c(CCC(=O)O)ccc2-c2cccs2)c1
inhibition [2]: inactive

COc1ccc(-c2nnc(SCC(=O)c3cccs3)n2-c2ccc(Cl)cc2)cc1
inhibition [2]: 8.15% (inactive)

O=C(N/N=C/c1cccnc1)C12CC3CC(CC(C3)C1)C2
inhibition [2]: 2.16% (inactive)

Cc1[nH]c2ccc(F)cc2c1CCN(Cc1cccnc1)C(=S)Nc1cccc(F)c1
inhibition [2]: 2.61% (inactive)

O=C(O)/C(=C\c1ccc(-c2ccc(F)cc2)o1)c1ccccc1
inhibition [2]: 1.57% (inactive)

COc1cccc(/C=C2/CCC(CN(C)C)C2=O)c1 (centres undefined)
inhibition [2]: 48.7% (inactive)

CN(C)CC1CC/C(=C\c2ccc(O)cc2)C1=O (centres undefined)
inhibition [2]: inactive

O=C(CSc1nc2c([nH]c3ccccc32)c(=O)n1-c1ccccc1F)NCC1CCCO1 (centres undefined)
inhibition [2]: 9.1% (inactive)

CCCN(Cc1nnc(-c2cccs2)o1)C(=O)c1cccc(S(=O)(=O)N2CCOCC2)c1
inhibition [2]: 3.36% (inactive)

O=C(c1cc(S(=O)(=O)N2CCCCC2)ccc1F)N1CCCCC1
inhibition [2]: 2.62% (inactive)

Cc1nn(-c2ccccn2)c(C)c1Oc1ccccc1O
inhibition [2]: 0.59% (inactive)

Cc1cc(C)nc(-n2nc(C)c(Oc3ccccc3O)c2C)n1
inhibition [2]: 2.08% (inactive)

CCOc1ccc(-c2ccc(SCc3ccccn3)nn2)cc1
inhibition [2]: 8.3% (inactive)

Cc1[nH]c(C)c(S(=O)(=O)N2CCN(c3cccc(Cl)c3)CC2)c1C(=O)N1CCCC1
inhibition [2]: 1.13% (inactive)

Cc1[nH]c(C)c(S(=O)(=O)N2CCN(c3cccc(C(F)(F)F)c3)CC2)c1C(=O)N1CCCC1
inhibition [2]: 0.9% (inactive)

S=C(NCCCN1CCOCC1)N1CCN(c2nc(-c3ccc(Cl)cc3)cs2)CC1
inhibition [2]: 1.38% (inactive)

N=C1C(c2nc(-c3ccc(F)cc3)cs2)=C(O)CN1CCCN1CCOCC1
inhibition (stronger effect = higher value): 1.67% (inactive) | inhibition [1]: 0.31%

CCc1cc(=O)oc2cc(C)cc(OC(C)C(=O)NCCN3CCOCC3)c12 (centres undefined)
inhibition [2]: 2.06% (inactive)

CC(C)CCSc1nc2ccccc2[nH]1
inhibition [2]: 0.68% (inactive)

COc1ccc(OC)c(C(=O)COC(=O)COc2ccccc2F)c1
inhibition [2]: 0.88% (inactive)

Cc1ccc(OCCCCN2CCC(C)CC2)c(Br)c1
inhibition [2]: 0.3% (inactive)

Cc1ccc(OCCCCN2CCCCC2)c(Br)c1
inhibition [2]: inactive

CN(Cc1ccccc1)C(=O)COC(=O)c1cc(Cl)nc(Cl)c1
inhibition [2]: 2.37% (inactive)

Cc1ccc(NC(=O)c2cccc(S(=O)(=O)N3CCN(C)CC3)c2)cc1F
inhibition [2]: inactive

CCOc1ccc(C(=O)Nc2sc3c(c2C(=O)OC)CC(C)(C)NC3(C)C)cc1
inhibition [2]: 10.2% (inactive)

COC(=O)c1c(NC(=O)c2ccccc2)sc2c1CC(C)(C)NC2(C)C
inhibition [2]: 1.35% (inactive)

COc1ccc(NC(=O)C2CCN(S(=O)(=O)c3cccc4nonc34)CC2)cc1
inhibition [2]: 1.18% (inactive)

O=C(O)c1cccc(N/N=C/c2cc(Br)cc(Br)c2O)c1
inhibition [2]: 0.48% (inactive)

O=C(O)c1ccccc1NN=Cc1ccccc1
inhibition [2]: 0.89% (inactive)

COc1ccc(CN2CCN(c3ccccc3F)CC2)cc1O
inhibition [2]: 0.89% (inactive)

CCc1ccc(Nc2nc(N3CCOCC3)nc(N3CCOCC3)n2)cc1
inhibition [2]: 0.26% (inactive)

Cn1cc(Br)c(C(=O)NNC(=O)c2ccc(Cl)cc2)n1
inhibition [2]: 0.65% (inactive)

CCCCC#Cc1cncc(C(=O)NN)c1
inhibition [2]: 1.61% (inactive)

CC1CCN(c2ccc(C(=O)O)cc2NS(=O)(=O)c2ccc(Br)cc2)CC1
inhibition [2]: inactive

CC(=O)Nc1cccc(Oc2ncnc3scc(-c4ccc(C)cc4)c23)c1
inhibition [2]: 7.98% (inactive)

CC(=O)Nc1cccc(Oc2ncnc3scc(-c4ccccc4)c23)c1
inhibition [2]: 11% (inactive)
